# From PubChem BioAssay
# Sampled rows, rich in hits. Any-hit rate of the full collection: about 1.4%.
# TCR activator = activators of T cell receptors. primary human leukocytes, anti-CD3, IL-2 HTRF, 48 h. Potency, µM (doses to about 9.22 µM), hits mostly activators. 330,000 tested, under 10 active
#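 48 hr co-incubation of compounds, a-CD3 beads and primary human leukocytes; IL-2 quantified homogeneously by HTRF with anti-IL-2 K and d2 conjugates.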
# GLS inh = glutaminase GLS (human) inhibition. GLS enzymatic activity, qHTS titration. Potency, µM (highest dose often 45.5 µM), usual class: inhibitors. 0.21% of 410,000 active
#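 Read-out is an Amplex red fluorescence increase coupled through glutamate oxidase and HRP, measured before and after 30 min room-temperature incubation. hKGA is in 45 mM KH2PO4 (pH 8.2) with 0.02% Tween-20; glutamine added as 1mM solution.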
# p53 reactivator = mutant p53 re-activation in reporter cells; 0.063% of 320,000 active; H1299 p53-A138V BP100-luciferase reporter, luminescence, 24 h; AID 504706; Potency, µM (doses to about 92.2 µM), hits mostly activators; also: nearly all actives have a fitted effect of over 45% in size
#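 H1299 (p53-null), stable ts p53-A138V + BP100-Luc; 1000 cells/well, Opti-MEM/10% FBS; cpd 4 pt, 1:5; 24 h, 37 deg C, 5% CO2; detection reagent 10 min RT; luminescence.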
# BRCA1 expr act = increases BRCA1 expression; AID 624202; Potency, µM (highest dose often 46.1 µM), usual class: activators; MCF7-BRCA1-FFLuc reporter, luminescence, 48 h; response scale: scaled: vehicle 0%, 10 µM genistein 100%; 1.1% of 380,000 active; also: nearly all actives have a fitted effect of over 80% in size
#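 Quantitative HTS in MCF7 cells stably reporting BRCA1 expression via firefly luciferase. Compound treatment lasts 48 h at 37 °C in phenol-red free MEM. Activation is expressed relative to genistein at 10 microM and DMSO.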
# N370S GC = N370S glucocerebrosidase modulation, Gaucher chaperone candidate. AID 2101. P04062. 0.092% of 330,000 active. N370S GC spleen homogenate, 4MU-glucoside fluorescence. Potency, µM (series often up to 59.4 µM), hits mostly inhibitors
# TSHR antagonist = human thyrotropin receptor antagonism; TSHR-expressing cells, TSH-stimulated cAMP HTRF, 2 h; active compounds read low; activity change, negative = inhibition, % at 11.5 µM; 0.2% of 330,000 active;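 active = activity change below a set negative limit, meaning inhibition stronger than a set level, cut at about -70% in these data; inconclusive = activity change between two set negative limits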
# Target sequence (P16473 whole entry, looked up): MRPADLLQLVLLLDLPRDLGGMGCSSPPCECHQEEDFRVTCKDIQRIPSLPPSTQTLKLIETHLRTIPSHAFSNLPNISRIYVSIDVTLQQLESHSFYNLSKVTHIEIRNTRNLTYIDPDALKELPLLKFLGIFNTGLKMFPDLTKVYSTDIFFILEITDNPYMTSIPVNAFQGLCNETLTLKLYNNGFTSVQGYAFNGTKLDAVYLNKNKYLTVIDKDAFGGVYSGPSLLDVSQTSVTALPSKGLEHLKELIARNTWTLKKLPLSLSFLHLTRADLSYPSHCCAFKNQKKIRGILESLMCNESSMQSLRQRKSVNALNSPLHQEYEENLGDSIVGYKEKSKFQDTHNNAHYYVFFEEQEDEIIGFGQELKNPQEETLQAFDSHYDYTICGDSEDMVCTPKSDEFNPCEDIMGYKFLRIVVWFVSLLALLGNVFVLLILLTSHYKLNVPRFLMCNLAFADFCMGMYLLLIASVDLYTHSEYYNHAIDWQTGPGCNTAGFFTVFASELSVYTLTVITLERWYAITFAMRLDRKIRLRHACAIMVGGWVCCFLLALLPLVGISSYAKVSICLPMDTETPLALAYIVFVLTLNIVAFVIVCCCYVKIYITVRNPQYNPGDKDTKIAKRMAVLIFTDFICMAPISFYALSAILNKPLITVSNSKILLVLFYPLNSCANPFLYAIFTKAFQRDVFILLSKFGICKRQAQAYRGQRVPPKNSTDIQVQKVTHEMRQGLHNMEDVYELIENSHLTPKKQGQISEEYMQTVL
#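 TSHR-expressing cells, 200/well, pre-treated with compound, then stimulated with EC80 TSH (4nM final) for 2 hours at 37 deg C. cAMP measured by competitive HTRF: anti-cAMP cryptate antibody in lysis buffer plus cAMP-d2, read after 30 minutes at room temperature.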
# Hits are given with their value; 0 = inactive; ? = inconclusive; - = no result shown; ! = a repeat was not active. Unless noted, calls follow the shape of the dose curve; as a rule, active = well fitted curve in the direction sought with a large enough effect; inconclusive = small, poorly fitted or top-dose-only effect, or another doubt; inactive = no such curve, though single readings can be large; an effect the other way counts as inactive or inconclusive.
SMILES,TCR activator,GLS inh,p53 reactivator,BRCA1 expr act,N370S GC,TSHR antagonist
Nc1ccc(/C=C/c2cc(Cl)nc3ccccc23)cc1,-,-,-,0,-,-
CONC(=O)C1CCN(C(=O)OCc2ccccc2)CC1,0,0,0,14.1µM,0,0
O=C1c2ccccc2C(=O)c2c(O)ccc(O)c21,-,-,-,-,0,-
Cc1cccc(NC(=S)N(CCCN2CCOCC2)Cc2cn(C)c3ccccc23)c1,0,0,0,0,7.94µM,0
CNc1nc(-c2ccc3c(c2)CCN3C(=O)CC(C)(C)C)c(C)s1,0,0,0,11µM,0,0
CSc1ccccc1OCc1cc(C(=O)NC2CCOC2)no1 (stereo not drawn),0,0,?,12.6µM,0,0
CN(C(=O)c1ccco1)c1nc(-c2ccc(F)cc2)cs1,-,0,-,4.5µM,0,0
NC(N)=Nc1ccc(/C=C2\C=Cc3ccccc32)cc1,-,-,-,0,-,-
CN(C)/C=C1\SC(=S)N(c2ccc(F)cc2)C1=O,0,0,0,0,0,0
Cc1nc2ccc(NC(=O)c3ccc(Cl)c([N+](=O)[O-])c3)cc2s1,0,0,?,0,0,0
CCOc1ccccc1-c1nnc2n1N=C(c1ccc(OC)c(OC)c1)CS2,-,-,-,-,0,-
COc1cccc(-c2coc3c(C)c4oc(=O)c(CCC(=O)O)c(C)c4cc23)c1,0,?,0,0,0,0
O=C(Nc1ccc(C(=O)N2CCOCC2)cc1)Nc1cccc(Cl)c1,0,0,?,11.2µM,0,0
O=C(O)/C=C/C(=O)Nc1ccccc1C(=O)OCC(=O)c1ccc2c(c1)OCCO2,0,0,0,0,0,0
O=C(NNc1cc(Cl)ccc1Cl)c1cccs1,0,12.6µM,0,0,0,0
COc1cccc(-c2nc(CS(=O)(=O)CC(=O)NC3CCCCCC3)c(C)o2)c1,0,?,0,0,0,-97.0
CCCCCCCC/C=C\CCCCCCCC(=O)OC[C@@H](O)[C@H]1OC[C@H](O)[C@H]1O,-,0,-,-,-,-
Oc1ccc(-c2nnc(SCC3CCCCC3)o2)cc1,0,0,?,6.31µM,0,0
COc1ccc(OC)c(-c2ccc(C(=O)O)o2)c1,-,-,-,-,0,-
Nc1ccc(C(Cc2ccnc3ccccc23)Cc2ccnc3ccccc23)cc1,-,-,-,0,-,-
[O-][N+](=NC1C=Cc2ccccc21)C1C=Cc2ccccc21 (stereo not drawn),-,-,-,0,-,-
CC(C)C[C@H](NC(=O)[C@@H]1CCCN1C(=O)[C@H](Cc1ccccc1)NC(=O)[C@H](C)NC(=O)[C@H](CCC(=O)O)NC(=O)[C@H](C)NC(=O)[C@H](CO)NC(=O)[C@H](CCC(=O)O)NC(=O)[C@H](CC(=O)O)NC(=O)[C@H](CCC(=O)O)NC(=O)[C@H](C)NC(=O)CNC(=O)[C@H](CC(N)=O)NC(=O)[C@@H]1CCCN1C(=O)[C@H](Cc1ccc(O)cc1)NC(=O)[C@@H](NC(=O)[C@H](CCCCN)NC(=O)[C@@H](NC(=O)[C@@H]1CCCN1C(=O)[C@@H](N)CCCNC(=N)N)C(C)C)C(C)C)C(=O)N[C@@H](CCC(=O)O)C(=O)N[C@@H](Cc1ccccc1)C(=O)O,-,-,-,-,0,-
Cc1ccc2c(C(=O)CNC3=NCCS3)c(C)[nH]c2c1,-,-,-,0,-,-
CCOC(=O)/C(C#N)=C\c1ccc(N2CCN(C/C=C/c3ccccc3)CC2)cc1,0,0,0,0,15.8µM,0
Cc1cccc(-c2nc(C#N)c(N3CCCCC3)o2)c1,0,0,0,?,0,0
SMILES,TCR activator,GLS inh,p53 reactivator,BRCA1 expr act,N370S GC,TSHR antagonist
COc1ccc(Cl)cc1C(=O)NC1=NCCS1,0,0,0,0,0,0
CCOC(=O)c1sc(NNC(=O)c2ccc(C)cc2)nc1C,0,1.3µM,0,0,0,0
CCCN1CNc2c(c(=O)[nH]c(=S)n2CCc2ccc(C)c(C)c2)C1,-,-,-,0,-,-
Cc1ccccc1OCC(=O)NCC(=O)OC(c1ccccc1)c1ccccc1,-,-,-,0,-,-
COc1ccc2c(=O)c(-c3ccc(OC)c(OC)c3)coc2c1,0,0,0,11.2µM,0,0
CC(C)Sc1nnc(-c2c[nH]c3ccccc23)n1C,0,0,?,7.08µM,0,0
CCOc1ccc(/C=N/NC(=O)c2cc(-c3ccco3)nc3ccccc23)cc1,0,0,0,0,0,0
CCOC(=O)c1sc(NC(=O)c2ccc(Cl)s2)cc1C,0,0,0,4.47µM,0,0
Cc1ccc(CNc2nc3ccccc3n2C)cc1,0,0,-,?,0,0
NS(=O)(=O)c1ccc(CCNC(=O)c2ccc(Br)s2)cc1,0,0,0,0,0,0
S=c1[nH]nc(SCc2ccccc2)c2[nH]cnc12,0,7.08µM,-,3.55µM,-,-
Nc1c(Br)cc(Br)c2cccnc12,-,-,-,0,-,-
O=C(CSc1nnc(-c2ccc(OC(F)F)cc2)o1)N1CCOCC1,0,0,?,12.6µM,0,0
COc1cccc(Cn2c(=O)cnc3cnc(Nc4ccccc4)nc32)c1,-,-,-,-,0,-
COc1ccc2[nH]cc(CCNc3nc(-c4cccnc4)nc4ccccc34)c2c1,-,-,-,-,13µM,-
CN[C@@H](CCCN=C(N)N)C(=O)N[C@@H](CCCCN)C(=O)N1CCC[C@H]1C(=O)N[C@@H](Cc1c[nH]c2ccccc12)C(=O)N[C@H](C(=O)N[C@H](CC(C)C)C(=O)O)C(C)(C)C,-,-,-,-,0,-
CN(C)c1ccc(/C=C/c2ccncc2)cc1,0,0,?,7.9µM,0,0
FC(F)Oc1ccc(C2N=C(c3ccccc3)NO2)cc1 (stereo not drawn),0,0,?,4.5µM,0,0
COc1cc(C#Cc2ccc3cc(CCO)oc(=O)c3c2)cc(OC)c1,0,0,0,7.1µM,-,0
Oc1ccc(-c2csc(Nc3ncccn3)n2)cc1,0,0,0,?,0,0
O=C(NCc1ccco1)c1c[nH]c2ccc(S(=O)(=O)Nc3ccc(F)cc3F)cc2c1=O,-,0,-,-,-,-
COCCCOc1cc(C[C@@H](C[C@H](N)[C@@H](O)C[C@H](C(=O)NCC(C)(C)C(N)=O)C(C)C)C(C)C)ccc1OC,-,0,-,-,-,-
Cc1ccc(Cn2nc(C)cc2C(=O)Nc2ccccc2Cl)cc1,0,0,?,3.98µM,0,0
CCCC(=O)OCCNc1cc(Sc2nccn2C)c2nonc2c1[N+](=O)[O-],0,0,0,0,0,-93.3
Nc1nc(COC(=O)c2ccco2)nc(Nc2ccccc2)n1,-,0,-,0,-,-
SMILES,TCR activator,GLS inh,p53 reactivator,BRCA1 expr act,N370S GC,TSHR antagonist
COc1ccc(S(=O)(=O)Nc2ccc(C)cc2)cc1N(C)S(=O)(=O)c1ccc(Cl)cc1,0,0,0,0,0,-90.6
O=C(NCc1ccccc1Cl)C1CCCN(c2nc3ccsc3c(=O)s2)C1 (stereo not drawn),-,-,0,-,0,0
O/N=C/c1ccc(OCc2ccccc2)c(Cl)c1,0,0,?,10µM,0,0
O=C(CN1CCN(Cc2ccccc2Cl)C1=O)NC1CCCCCC1,0,0,0,11.2µM,0,0
Cc1nn(C)c(C)c1CNC(=O)Nc1ccc(Cl)cc1,-,0,0,6.31µM,0,0
CN(C)/C=C/c1c([N+](=O)[O-])c2ccc(O)cc2n1-c1ccccc1,0,8.9µM,0,0,0,0
Cc1cc(CNC(=O)c2ccc3nc(Cc4ccccc4F)oc3c2)nn1C,0,0,0,8.9µM,0,0
